This is an account of results in PubChem BioAssay (NCI).

The panel holds about 79,000 compounds, 15% with a hit somewhere; the sample as a whole holds those more often. Values without a mark were called inactive. Cut-off read from the data, not from the text of the source: active = growth inhibition above about 70%; inactive = the rest.

This assay in a line: NCI Yeast Anticancer Drug Screen. Data for the bub3 strain (AID 167). The following applies: S. cerevisiae bub3 mutant strain, at 5.0 µM (retest, dose inferred, filed as 0.5), active compounds read high. The gist of the method:
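Inhibition values come from growth of compound-treated mutant yeast normalised to vehicle-treated controls.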
Turning to `CNS(=O)(=O)c1ccccc1C=C(c1ccccc1)c1ccccc1`, the growth inhibition was -11%.
Turning to `CC(C)c1cc(C(C)C)c(Cl)c(Cl)c1O` (tested in a mixture with another compound), the growth inhibition was 0%.
As for `Nc1cccc2cccnc12`, the growth inhibition was -3%.
`C[n+]1c(/C=C/c2ccc(N3CCCC3)cc2)sc2ccccc21`: the growth inhibition is 46%.
For the compound `Nc1cn(C2OC(CC(c3ccccc3)(c3ccccc3)c3ccccc3)C(O)C2O)c(=O)[nH]c1=O` (configuration not stated), the growth inhibition is 66%.
For the compound `c1ccc(Cn2nnc(-c3ccccc3)c2-c2ccccc2)cc1`, the growth inhibition was 17%.
As for `CCCCCC(CCCCC)OC(=O)CCN(CCCCC)CCCCC`, the growth inhibition was 1%.
As to `C=CCC1(OC(C)=O)CC2C(=O)C(=O)C(C1)N2OC(=O)c1ccccc1` (configuration not stated), the growth inhibition was -1%.
For `C=CS(=O)(=O)c1ccc([N+](=O)[O-])cc1`, the growth inhibition was 20%.
As for `Cc1ccc(S(=O)(=O)Oc2ccc(C(C)(C)C)cc2Cl)cc1`, the growth inhibition is 1%.
Take `O=C(CCl)N1CCN(C(c2ccccc2)c2ccccc2)CC1`: the growth inhibition is 13%.
Turning to `Oc1ccc2ccccc2c1.[Cu+2]`, the growth inhibition is 2%.
Regarding `NS(=O)(=O)c1ccc(NC(=O)Cc2nc3ccccc3s2)cc1`, the growth inhibition is 49%.
On to `O=C(COc1ccc(Cl)cc1)OCCO`, for which the growth inhibition was 2%.
As for `NC(=Nc1ccccc1)SCc1ccc([N+](=O)[O-])cc1`, the growth inhibition was 29%.
Turning to `N[C@@H]1CCCC[C@@H]1N.O=C([O-])CN(CP(=O)([O-])[O-])CP(=O)([O-])[O-].[Pt+2]`, the growth inhibition is 5%.
Regarding `C/C=C(\C)CC/C=C/CO[Si](C)(C)C(C)(C)C`, the growth inhibition is 7%.
